Source: PubChem BioAssay
H9c2 protect: modulators protecting cardiomyocytes from myocardial damage; H9c2 cardiomyocytes, H2O2 injury protection, ATPLite, 2 h; protection from H2O2 cell death, % at 20 µM; 0.63% of 360,000 active;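 active means compounds giving at least 50% protection of heart cells from peroxide-induced death in the single-dose screen, raw or plate-pattern-corrected value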;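 further: 0% = DMSO wells with peroxide and 100% = DMSO wells without peroxide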
ABCB6 inh MLPCN: inhibitors of human ABC transporter ABCB6; Q9NP58; K562-ABCB6 porphyrin accumulation, flow cytometry, 1 h; stronger effect = lower value; fluorescence ratio to DMSO, % at 10 µM; 0.19% of 360,000 active; AID 602162;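 active means fluorescence ratio to DMSO below 75%, the collection mean minus 3 SD; inconclusive means too few cells collected in the well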;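 further: signal is porphyrin accumulated inside mitochondria; 100% equals median channel fluorescence of DMSO control wells; lower ratio means ABCB6 inhibition with less porphyrin fluorescence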
Target sequence (Q9NP58 whole entry, looked up): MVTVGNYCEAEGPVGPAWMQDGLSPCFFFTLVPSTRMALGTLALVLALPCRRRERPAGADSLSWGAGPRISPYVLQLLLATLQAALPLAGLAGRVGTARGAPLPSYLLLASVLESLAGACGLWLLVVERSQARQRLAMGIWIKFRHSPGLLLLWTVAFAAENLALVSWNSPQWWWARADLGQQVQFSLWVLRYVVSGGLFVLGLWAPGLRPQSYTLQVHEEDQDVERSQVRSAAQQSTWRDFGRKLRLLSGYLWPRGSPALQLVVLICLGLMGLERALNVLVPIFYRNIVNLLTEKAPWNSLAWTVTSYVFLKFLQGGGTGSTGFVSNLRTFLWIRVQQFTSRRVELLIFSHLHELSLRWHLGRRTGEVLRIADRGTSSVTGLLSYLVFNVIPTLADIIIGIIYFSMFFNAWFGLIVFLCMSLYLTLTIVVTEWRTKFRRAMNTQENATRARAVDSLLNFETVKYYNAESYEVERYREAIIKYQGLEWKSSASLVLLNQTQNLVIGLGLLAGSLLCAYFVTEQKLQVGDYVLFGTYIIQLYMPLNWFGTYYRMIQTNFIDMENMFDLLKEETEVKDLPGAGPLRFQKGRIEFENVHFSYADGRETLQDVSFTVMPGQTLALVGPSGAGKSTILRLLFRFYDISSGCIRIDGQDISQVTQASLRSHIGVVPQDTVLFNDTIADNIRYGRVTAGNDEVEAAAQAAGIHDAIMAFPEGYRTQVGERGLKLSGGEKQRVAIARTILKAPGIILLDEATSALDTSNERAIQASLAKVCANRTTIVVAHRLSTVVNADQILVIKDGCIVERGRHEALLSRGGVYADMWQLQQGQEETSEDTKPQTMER
MIN6 prolif: inducers of beta-cell replication in MIN6 cells. MIN6 cells proliferation, ATPlite luminescence, 48 h; cells starved in 0.2% serum; 100% = growth in 10% serum. proliferation, % at 10 µM. 0.29% of 330,000 active;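 active means compounds whose signal lies at least 3.5 SD above the mean of all wells on their plate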;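 further: 0% = DMSO-treated cells in low-serum medium and 100% = 10% serum control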
Myeloid diff MLP: myeloid differentiation induction. AID 624256. 1% of 360,000 active. ER-HoxA9 myeloid progenitors, lysozyme-GFP differentiation, flow cytometry. calls only at 10 µM;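 active means normalized GFP-positive differentiation at or above the plate's own cutoff, the solvent-only control mean plus 3 SD; inconclusive means no clear call, values can overlap the other calls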;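 further: cells exposed to compound for four days before flow analysis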
iPSC survival up: enhancers of human iPSC single-cell survival | hiPSC single-cell survival, ATPlite luminescence; 100% = ROCK inhibitor wells, 0% = DMSO | survival enhancement, % at 20 µM | 0.044% of 360,000 active | AID 602274; in the data active means survival enhancement above about 18%;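 further: cells exposed to compounds for 16 hours before the ATP read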
An asterisk follows results filed as active; i = inactive; ? = inconclusive; / = no result shown; + = active, no number. Hits are enriched below; roughly 2.2% of the tested compounds scored in any of these assays.

SMILES	H9c2 protect	ABCB6 inh MLPCN	MIN6 prolif	Myeloid diff MLP	iPSC survival up
CC[n+]1c(/C=C/C=C/N(C(C)=O)c2ccccc2)sc2ccccc21	-21	957	-7	+	-1
CSc1ccc(C2=C/C(=C3/SC(=S)NC3=O)c3ccccc3O2)cc1	-8	153	/	+	-1
O=C(CN1C(=O)C2CCCCC2C1=O)Nc1nc(-c2ccccn2)cs1 (configuration not stated)	9	98	-1	i	4
CC(=O)Nc1cc2c3c(cccc3c1)-c1ccccc1-2	-5	129	/	+	-1
CCOC(=O)c1c(NC(C)=O)sc2c1CCC(C=NCCCN(CC)CC)=C2Sc1ccccc1	-17	89	-4	+	-6
COc1ccc(-n2nc3c(N4CCC(C(=O)N5CCC(C)CC5)CC4)nnc(C)c3c2C)cc1	-5	201	-4	+	0
c1ccc(NC2=Nc3cccc4cccc2c34)cc1	-8	100	-5	i	0
COc1ccccc1-c1nnc2sc(C3CCCCC3)nn12	-5	97	1	i	0
CN1C(=O)CC(c2cn(Cc3ccccc3)c3ccccc23)C1=O (configuration not stated)	3	107	-2	+	1
CC(C)(C)n1nc2c(c1NC(=O)COc1ccc(F)cc1)CS(=O)(=O)C2	0	104	-3	i	0
COc1cc2c(cc1OC)CN(c1nc(-c3cccnc3)nc3ccccc13)CC2	58*	87	1	i	0
COC(=O)c1ccccc1NS(=O)(=O)c1ccc(F)cc1	8	101	-2	i	-1
CCN(CC(=O)Nc1ccc(OC)cc1)C(=O)CCc1nc2ccccc2c(=O)[nH]1	90*	96	-1	i	0
NC(=O)COc1ccc(Cc2ncc(C(F)(F)F)cc2Cl)cc1	-2	87	-1	i	4
CCOc1ccc(OC(=O)C(CCS(C)(=O)=O)N2C(=O)c3ccccc3C2=O)cc1 (configuration not stated)	3	100	-3	+	0
COc1ccccc1CNC(=O)COc1cccnc1[N+](=O)[O-]	-1	99	0	i	1
Nc1ccc(OCCCc2c(N)nc(N)nc2N)cc1	-2	100	1	i	0
COc1ccc(N(Cc2cc3ccccc3[nH]c2=O)C(=O)C2CCCO2)cc1 (configuration not stated)	0	91	0	i	-4
Cc1cc(C)c2ccc(N)nc2c1O	60*	100	-6	i	-2
Cc1cc(NC(=O)COC(=O)Cn2[nH]c(=O)c3ccccc3c2=O)c([N+](=O)[O-])cc1C	93*	90	1	i	-2
O=C(Nc1ccc(-c2noc(-c3cccs3)n2)cc1)c1cccnc1	64*	95	-3	i	-1
Nc1ccc(N2CCCCCC2)cc1	/	/	-6	/	/
Cc1ccc2c(c1)c(C)c(C)n2CC(O)Cn1nnc2ccccc21 (configuration not stated)	6	267	-2	+	-2
COC[C@H]1CCCN1c1ccc2c(c1)O[C@@H](COCc1ccccc1)CN([C@H](C)c1ccccc1)S2(=O)=O	/	89	/	i	0
COC(=O)c1cc2c(C)c(C)c3ccccn3c-2c1C(=O)OC	62*	99	0	i	-2
SMILES	H9c2 protect	ABCB6 inh MLPCN	MIN6 prolif	Myeloid diff MLP	iPSC survival up
CSc1ncccc1C(=O)NCC1CCCCC1	-1	95	-1	i	-1
O=C(c1ccc([N+](=O)[O-])o1)N1CCN(c2nc3c(Cl)cccc3s2)CC1	0	97	-6	i	0
CCN(CC)CCNC(=O)CS(=O)Cc1nc(-c2ccc(Cl)cc2)oc1C (configuration not stated)	4	96	4	i	-2
Cc1occc1C(=O)NNS(=O)(=O)c1ccc(Cl)cc1	-2	97	-4	i	7
CC(=O)O/N=C/c1c(N2CCOCC2)n(C)c2ccccc12	-1	52*	-5	i	4
Brc1ccc(-c2nc(N/N=C/c3cccnc3)c3ccccc3n2)cc1	-27	109	-5	+	-6
Cc1cc2c3c(c1)C1(C(=O)N3C(C)(C)CC2C)C(C#N)=C(N)Oc2n[nH]c(C)c21 (configuration not stated)	-1	103	6	i	-3
CCOC(=O)N(NC(=O)C(O)(c1ccccc1)c1ccccc1)c1ccccc1	-3	101	0	i	0
COc1ccccc1CC(=O)Nc1sc2c(c1C(N)=O)CCCC2	0	95	4	?	0
O=C1c2ccccc2-c2onc3ccc(N4CCCC4)c1c23	27	137	/	+	0
Cc1cc(C(=O)COc2ccccc2C(N)=O)c(C)n1C1CC1	44	91	-2	i	0
CC(C)[C@H](NC(=O)c1ccccc1Cl)C(=O)Nc1nc(-c2ccccn2)cs1	70*	87	-5	i	0
Cc1cc(C)n2nc(CNS(=O)(=O)c3ccc(C(C)(C)C)cc3)nc2n1	-2	102	/	i	-2
O=C(NCCc1ccccc1)C(c1cccs1)N(C(=O)CCl)c1ccc(Cl)cc1 (configuration not stated)	-26	33*	-3	?	-2
CCOc1ccccc1NC(=O)c1cc(-c2cc(OC)c(OC)c(OC)c2)nc2ccccc12	44	100	0	i	-1
Cn1c(=O)cc(OCCCC(=O)NCCCN2CCN(Cc3ccccc3)CC2)c2ccccc21	5	98	-3	i	1
Cc1cnc(C=O)c2cccc([N+](=O)[O-])c12	57*	104	/	?	-1
CCNC(=O)/C(C#N)=C/c1c(N2CCCCCC2)nc2ccccn2c1=O	13	95	0	i	-1
COc1ccccc1CNC(=S)NC1CCCC1	-3	69*	0	i	0
CCC(C)[C@@H](CN(N=O)[C@@H](Cc1ccccc1)CN(C)N=O)N(CCc1ccccc1)N=O (some centres not stated)	-3	98	-6	i	4
CN1C(=O)S/C(=C\c2ccccc2OCc2ccc(C(=O)O)cc2)C1=O	3	97	-4	i	0
O=C1c2ccccc2NC(c2ccc(Cl)cc2Cl)N1O (configuration not stated)	61*	93	-3	i	9
O=c1cc(COc2ncnc3c(Cl)cc(Cl)cc23)nc2sccn12	55*	99	-3	i	2
